# Data published in PubChem BioAssay.
# The other results are listed elsewhere or left out. Active and inactive are the calls of the source.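 Rule for the calls, unless noted: active = mean inhibition of at least 40% at 20 µM; inactive = the rest.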
# How the values were obtained:
# [1] = target: Protein Mdm4 (Homo sapiens) + E3 ubiquitin-protein ligase Mdm2 (Homo sapiens) (UniProt O15151+Q00987); assay: human Mdm2/MdmX binding disruption – cell-based, luminescence, single concentration, set 2, confirmation (AID 504601;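 active = mean inhibition of the luminescence signal across two replicates at or above 26 percent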); details: SaOS-2 split-luciferase Mdm2/MdmX complementation, at 8 µM, stronger effect = higher value
# [2] = HIF-2a driven luciferase blockers, single dose – luminescence, 786-0 RCC cells, confirmation (AID 651580;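 active = mean inhibition across four replicates of at least 40 percent at the single tested concentration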); details: HIF-2a luciferase reporter luminescence, overnight, at 18.8 µM, stronger effect = higher value
# [3] = HIF-1a luciferase reporter signal reduction – MiaPaCa-2 cells, single concentration, counter-screen for HIF-2a inhibitor project, confirmation (AID 651589;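 active = mean inhibition of the reporter signal across four replicates at the single tested dose of 50% or more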); details: MiaPaCa-2 HIF-1a luciferase reporter, desferoxamine, overnight; at 18.8 µM; stronger effect = higher value
# [4] = apoptosome-driven caspase-3 activation blockers – biochemical, fluorescence, DEVD-Rh110, 20 µM, confirmation (AID 504614); details: reconstituted apoptosome, caspase-3 DEVD-Rh110 fluorescence; at 20 µM; stronger effect = higher value;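 note: plate controls were DMSO wells for no effect and DEVD-CHO caspase inhibitor control wells for full effect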
# [5] = detection-step artefacts after completed caspase reaction – biochemical, fluorescence, Rh110, 20 µM, artefact control for Apaf-1 inhibitor project, confirmation (AID 504615;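 active = signal rise of 40% or more at 20 µM, treated as a fluorescence artifact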); details: quenched caspase reaction, at 20 µM, stronger effect = higher value
# [6] = target: Tumor necrosis factor receptor superfamily member 10B (Homo sapiens) (UniProt O14763); assay: viability loss of caspase-8 NB7 cells with TRAIL – with/without TRAIL, luminescence panel, confirmation (AID 651596; in the data active = activity above about 50%); details: NB7 neuroblastoma + caspase-8, TRAIL sensitization, NB7 Caspase-8, with TRAIL, mean of runs, at 10 µM, stronger effect = higher value
# [7] = as above; details: NB7 neuroblastoma + caspase-8, without TRAIL, NB7 Caspase-8, without TRAIL, mean of runs, at 10 µM
# [8] = inhibition of PEG-3 promoter luciferase signal – cell-based, HeLa, luciferase reporter, single concentration, confirmation (AID 602417;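 active = at 20 µM dose, 40% or more inhibition averaged across four replicates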); details: HeLa PEG-Prom luciferase reporter, luminescence, overnight; at 20 µM; stronger effect = higher value
# PEG-3 [9] = target: PEG-3 (UniProt Q6IN02); assay: inhibition of PEG-3 promoter-driven reporter – cell-based, HeLa, luciferase, CREF/GAPDH counter-screen panel, dose response (AID 624167); details: CREF/GAPDH counter-screens; HeLa PEG-Prom luciferase reporter, overnight, run 1, dose range 1, at 100 µM (top of the series) unless noted
# PEG-3 [10] = target: PEG-3 (UniProt Q6IN02); assay: as above; details: CREF/GAPDH counter-screens; HeLa PEG-Prom luciferase reporter, overnight, run 2, dose range 1, at 100 µM (top of the series) unless noted
# [11] = target: Tumor necrosis factor receptor superfamily member 10B (Homo sapiens) (UniProt O14763); assay: compound enhancement of TRAIL-induced cell killing – NB7 cells plus caspase-8, luminescence, panel, dose response (AID 652002); details: NB7 neuroblastoma +caspase-8, TRAIL sensitization, luminescence viability, NB7+Caspase-8, with TRAIL, run 1; at 12.5 µM (top of the series)
# [12] = target: Tumor necrosis factor receptor superfamily member 10B (Homo sapiens) (UniProt O14763); assay: as above; details: NB7 neuroblastoma +caspase-8, TRAIL sensitization, luminescence viability, NB7+Caspase-8, with TRAIL, run 2; at 12.5 µM (top of the series)
# [13] = as above; details: NB7 neuroblastoma +caspase-8, no TRAIL, compound-alone cytotoxicity counter-screen, luminescence viability, NB7+Caspase-8, run 1; at 12.5 µM (top of the series) unless noted
# [14] = as above; details: NB7 neuroblastoma +caspase-8, no TRAIL, compound-alone cytotoxicity counter-screen, luminescence viability, NB7+Caspase-8, run 2; at 12.5 µM (top of the series) unless noted
# [15] = fluorescence interference of Apaf-1 inhibitor hits, dose response, artefact control for Apaf-1 inhibitor project (AID 588538; call rule not given here); details: fluorescence interference counterscreen, Apaf-1 assay format
# [16] = NF-kB reporter suppression in CF airway cells – cell-based, GFP fluorescence, single concentration, confirmation (AID 602472; in the data active = inhibition above about 40%;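 note: stimulus PAF is a Pseudomonas aeruginosa filtrate and not platelet activating factor; plate controls were DMSO wells with stimulus for no effect and unstimulated DMSO wells for full effect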); details: KKLEB CF airway cells, PAF-induced NF-kB-GFP fluorescence, overnight; at 5 µM; stronger effect = higher value
# [17] = NFkB reporter suppression in cystic fibrosis bronchial cells – cell-based, uHTS hits, panel, cytotoxicity readout, dose response (AID 624344); details: CF bronchial epithelial cells, PAF-induced NFkB reporter inhibition, with PAF, run 1; at 79 µM (top of the series) unless noted
# [18] = as above; details: CF bronchial epithelial cells, PAF-induced NFkB reporter inhibition, with PAF, run 2; at 79 µM (top of the series) unless noted
# [19] = Brca1-Bard1 BiLC signal decrease – luminescence, single concentration, counter-screen for Mdm2/MdmX interaction inhibitor project, confirmation (AID 504668; call rule not given here); details: Brca1/Bard1 bimolecular luciferase complementation counterscreen, at 8 µM, stronger effect = higher value
# Chain of Tumor necrosis factor receptor superfamily member 10B (Homo sapiens) (O14763 whole entry, looked up): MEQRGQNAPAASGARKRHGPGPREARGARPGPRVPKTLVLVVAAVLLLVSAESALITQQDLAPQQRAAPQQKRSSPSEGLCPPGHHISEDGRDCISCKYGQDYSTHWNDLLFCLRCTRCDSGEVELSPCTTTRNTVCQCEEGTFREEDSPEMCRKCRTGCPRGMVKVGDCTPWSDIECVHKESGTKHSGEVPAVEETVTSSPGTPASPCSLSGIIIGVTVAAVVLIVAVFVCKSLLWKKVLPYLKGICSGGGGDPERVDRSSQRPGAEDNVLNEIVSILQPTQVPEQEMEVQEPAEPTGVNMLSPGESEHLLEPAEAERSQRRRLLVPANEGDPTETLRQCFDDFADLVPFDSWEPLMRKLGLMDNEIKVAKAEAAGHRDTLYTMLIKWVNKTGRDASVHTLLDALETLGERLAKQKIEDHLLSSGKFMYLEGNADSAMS
# Chain of PEG-3 (Q6IN02 whole entry, looked up): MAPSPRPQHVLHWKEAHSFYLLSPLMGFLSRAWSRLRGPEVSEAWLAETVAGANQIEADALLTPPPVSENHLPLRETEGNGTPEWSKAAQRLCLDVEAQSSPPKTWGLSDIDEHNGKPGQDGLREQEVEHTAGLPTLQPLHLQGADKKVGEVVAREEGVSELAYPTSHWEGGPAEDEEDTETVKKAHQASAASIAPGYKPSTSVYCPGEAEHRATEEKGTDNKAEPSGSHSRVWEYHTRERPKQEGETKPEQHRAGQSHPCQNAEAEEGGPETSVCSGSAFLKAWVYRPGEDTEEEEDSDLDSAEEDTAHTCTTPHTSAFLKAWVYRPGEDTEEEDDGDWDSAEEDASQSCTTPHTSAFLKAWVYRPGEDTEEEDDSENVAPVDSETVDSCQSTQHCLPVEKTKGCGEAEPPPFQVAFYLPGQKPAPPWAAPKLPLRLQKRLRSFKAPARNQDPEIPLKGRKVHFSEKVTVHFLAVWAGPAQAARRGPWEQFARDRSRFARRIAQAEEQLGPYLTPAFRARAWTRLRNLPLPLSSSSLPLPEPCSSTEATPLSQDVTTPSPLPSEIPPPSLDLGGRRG
# Chain of Protein Mdm4 (Homo sapiens) + E3 ubiquitin-protein ligase Mdm2 (Homo sapiens) (O15151 whole entry, looked up): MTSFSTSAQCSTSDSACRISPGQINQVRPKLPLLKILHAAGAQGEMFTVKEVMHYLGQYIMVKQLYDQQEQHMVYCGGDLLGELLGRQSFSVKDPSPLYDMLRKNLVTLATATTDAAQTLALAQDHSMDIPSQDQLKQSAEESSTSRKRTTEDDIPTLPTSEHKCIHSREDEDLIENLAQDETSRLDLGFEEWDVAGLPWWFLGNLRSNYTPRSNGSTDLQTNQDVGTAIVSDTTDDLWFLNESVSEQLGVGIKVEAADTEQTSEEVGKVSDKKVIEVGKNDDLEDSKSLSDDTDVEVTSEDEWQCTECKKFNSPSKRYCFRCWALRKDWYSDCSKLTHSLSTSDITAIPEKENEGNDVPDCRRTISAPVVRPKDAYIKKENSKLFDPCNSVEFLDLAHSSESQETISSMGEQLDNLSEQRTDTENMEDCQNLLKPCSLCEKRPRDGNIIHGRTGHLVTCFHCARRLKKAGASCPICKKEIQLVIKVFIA
# Chain of Protein Mdm4 (Homo sapiens) + E3 ubiquitin-protein ligase Mdm2 (Homo sapiens) (Q00987 whole entry, looked up): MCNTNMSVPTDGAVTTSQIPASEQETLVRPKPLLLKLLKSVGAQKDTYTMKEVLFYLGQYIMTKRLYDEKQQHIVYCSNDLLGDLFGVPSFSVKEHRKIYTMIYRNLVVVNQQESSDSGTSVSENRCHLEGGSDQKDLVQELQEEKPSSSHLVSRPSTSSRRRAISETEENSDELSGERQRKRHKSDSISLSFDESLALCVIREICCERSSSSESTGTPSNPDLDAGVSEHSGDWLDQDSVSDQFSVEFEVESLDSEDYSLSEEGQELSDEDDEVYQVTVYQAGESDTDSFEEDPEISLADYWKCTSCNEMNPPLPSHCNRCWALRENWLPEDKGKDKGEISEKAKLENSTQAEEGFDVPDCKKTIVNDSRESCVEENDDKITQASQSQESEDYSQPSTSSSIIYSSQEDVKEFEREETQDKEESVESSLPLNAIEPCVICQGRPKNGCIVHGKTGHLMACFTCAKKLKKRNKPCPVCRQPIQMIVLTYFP
compound,measurement,setting,value
CCN(CC)S(=O)(=O)c1ccc(NC(=O)c2cccnc2Cl)c(NC(=O)c2cccnc2Cl)c1,inhibition,[1],75.5% (active)
same,inhibition,[2],91.6% (active)
same,inhibition,[3],62.3% (active)
CCCC[C@@H]1CN=C(N)N1CCc1cc(C(F)(F)F)cc(C(F)(F)F)c1,inhibition,[4],11.5% (inactive)
same,activation (fluorescence interference),[5],3.05% (inactive)
Cc1ccc(-c2ccc(/C=N/NC(=O)CN3CCOCC3)o2)cc1[N+](=O)[O-],inhibition,[4],27.9% (inactive)
same,activation (fluorescence interference),[5],-3.95% (inactive)
C[C@@H](CN1CCC[C@H]1CN1C(N)=NC[C@@H]1Cc1ccccc1)N1C[C@@H](Cc2ccccc2)N(CCCC2CCCC2)C1=N,inhibition,[4],11.8% (inactive)
same,activation (fluorescence interference),[5],7.13% (inactive)
Cc1ccc(S(=O)(=O)N2CCN(C(=O)c3ccccc3-c3nc4ccccc4s3)CC2)c(C)c1,inhibition,[4],34.1% (inactive)
same,activation (fluorescence interference),[5],4.66% (inactive)
CC(NC(=O)c1ccccc1SCC(=O)N1CCCC1)c1ccccc1 (stereo unspecified),inhibition,[4],22.9% (inactive)
same,activation (fluorescence interference),[5],-8.17% (inactive)
Cc1cc2oc3ccc(NCCC4CCCN4C)cc3c(=O)c2cc1C (stereo unspecified),inhibition,[4],10.1% (inactive)
same,activation (fluorescence interference),[5],4.87% (inactive)
CCOC(=O)/C(=C\c1ccc([N+](=O)[O-])cc1)C(=O)c1cc(C(C)=O)c(Nc2ccccc2)s1,inhibition,[1],100% (active)
same,activity,[6],95.3%
same,activity,[7],95.6%
O=C(O)c1cc(Cl)c(Cl)cc1C(=O)Nc1cccc2ncccc12,inhibition,[4],1.69% (inactive)
same,activation (fluorescence interference),[5],-4.02% (inactive)
COc1cccc(/C=N/Nc2cc(C)nc(-c3ccccc3O)n2)c1O,inhibition,[1],99.7% (active)
same,inhibition,[8],94.4% (active)
same,inhibition,PEG-3 [9],100%
same,inhibition,PEG-3 [10],102%
CCOC(=O)N1CCC(NC(=O)C(C)n2c3ccccc3c3cnn(C)c(=O)c32)CC1 (stereo unspecified),inhibition,[4],14% (inactive)
same,activation (fluorescence interference),[5],17.6% (inactive)
COc1cc(NC(=O)c2[nH]cnc2C(N)=O)cc(C(=O)Nc2cccc(C(F)(F)F)c2)c1,inhibition,[1],101% (active)
same,activity,[6],86.1%
same,activity,[7],53.4%
same,"activity, % sensitization",[11],36.3%
same,"activity, % sensitization",[12],52.5%
same,"activity, % sensitization",[13],5.71%
same,"activity, % sensitization",[14],43.7%
COc1ccc2sc(-c3ccccc3OC)c(-c3ccc(OCCN4CCCC4)cc3)c2c1,inhibition,[4],27.1% (inactive)
same,activation (fluorescence interference),[5],6.49% (inactive)
COc1ccc(N(CCC(=O)NCCc2ccccc2)S(=O)(=O)c2ccc(C)cc2C)cc1,inhibition,[4],35.9% (inactive)
same,activation (fluorescence interference),[5],3.62% (inactive)
C=CCC[C@H](Cc1ccc(F)cc1)C(=O)OC[C@@H](NC(=O)[C@@H](CC=C)CC(=O)N[C@H](CO)Cc1ccccc1)C(C)(C)C,inhibition,[4],14.6% (inactive)
same,activation (fluorescence interference),[5],3.46% (inactive)
CC(C)c1ccccc1OCC(O)CN(CC(O)COc1cccc2ccccc12)C(C)C (stereo unspecified),inhibition,[4],16.9% (inactive)
same,activation (fluorescence interference),[5],14.2% (inactive)
O=[N+]([O-])c1c(NCCO)cc(Sc2nc3ccccc3s2)c2nonc12,inhibition,[1],102% (active)
same,inhibition,[4],19.9% (inactive)
same,activation (fluorescence interference),[5],4.65% (inactive)
NC(N)=NCCCc1cn(CC(=O)N2CCNCC2)nn1,inhibition,[4],9.2% (inactive)
same,activation (fluorescence interference),[5],-2.11% (inactive)
CC1CCCCC1NC(=O)/C(C#N)=C/C=C/c1ccccc1[N+](=O)[O-] (stereo unspecified),inhibition,[1],103% (active)
same,inhibition,[2],50.3% (active)
same,inhibition,[3],106% (active)
O=C(Cc1cc(=O)[nH][nH]1)N/N=C/c1ccccc1[N+](=O)[O-],inhibition,[4],5.01% (inactive)
same,activation (fluorescence interference),[5],0.43% (inactive)
O=C(CC(O)(C(F)(F)F)C(F)(F)F)Nc1ccc(Cl)c(Cl)c1,inhibition,[1],103% (active)
same,activity,[6],61.6%
same,activity,[7],63.1%
C(=N/Nc1cc(N2CCOCC2)nc(N2CCOCC2)n1)/c1ccccc1,inhibition,[4],27.8% (inactive)
same,activation (fluorescence interference),[5],2.85% (inactive)
CCCCCCCCCCOC(=O)Cn1c(COc2ccc(C)cc2)[n+](C)c2ccccc21,inhibition,[1],103% (active)
same,inhibition,[4],81.3% (active)
same,activation (fluorescence interference),[5],25.8% (inactive)
same,IC50,[15],> 100 µM (inactive)
CC(=O)Nc1ccc(NC(=O)C(C)OC(=O)c2ccccc2C(=O)c2ccc(Cl)c([N+](=O)[O-])c2)cc1 (stereo unspecified),inhibition,[1],102% (active)
same,inhibition,[16],72.6% (active)
same,inhibition,[17],102%
same,inhibition,[18],98.8%
COC1=C(N2CCOCC2)C(=O)c2ccccc2C1=O,inhibition,[4],29.1% (inactive)
same,activation (fluorescence interference),[5],4% (inactive)
O=S(=O)(Nc1ccc(O)c2ccccc12)c1ccc(OC(F)(F)F)cc1,inhibition,[4],21.3% (inactive)
same,activation (fluorescence interference),[5],-2.71% (inactive)
Cc1ccc(CS(=O)(=O)c2ncc(Cl)c(C(=O)Nc3nnc(C)s3)n2)cc1,inhibition,[1],103% (active)
same,inhibition,[2],31.5% (inactive)
same,inhibition,[3],104% (active)
same,activity,[6],97.2%
same,activity,[7],97.2%
c1ccc(CSc2nnc(-c3ccco3)c(-c3ccco3)n2)cc1,inhibition,[4],29.4% (inactive)
same,activation (fluorescence interference),[5],6.26% (inactive)
CCCCNC(=O)C(C)N(CCN(C)C)C(=O)CCCCCN1C(=O)NC(c2ccc(Cl)cc2)C(C(=O)OCc2ccccc2)=C1C (stereo unspecified),inhibition,[8],99.7% (active)
same,inhibition,PEG-3 [9],102%
same,inhibition,PEG-3 [10],101%
CCc1ccc(CNC(=O)C2CCN(c3nnc(C)c4c(C)n(-c5ccc(C)cc5)nc34)CC2)cc1,inhibition,[2],-2.57% (inactive)
same,inhibition,[3],20.1% (inactive)
Cc1nc(/N=C(\N)NC(=O)NC2CCCCC2)nc2ccccc12,inhibition,[19],34.4% (active)
N#C/C(=N/Nc1ccc(OC(F)(F)F)cc1)C(N)=S,inhibition,[19],35% (active)
O=C(CCCN1C(=O)/C(=C\c2ccccc2)SC1=S)Nc1ccc(O)cc1,inhibition,[19],33.2% (active)
COc1cccc(/C=N/NC(=O)c2cc(-c3cccn3C)n[nH]2)c1O,inhibition,[19],32.4% (active)
O=C(CSc1nnnn1-c1ccccc1)Nc1nsc(-c2ccccc2)n1,inhibition,[19],27.7% (active)
Cc1c(Cl)c([N+](=O)[O-])nn1Cc1ccc(C(=O)N/N=C\c2cc(Cl)ccc2O)o1,inhibition,[19],32.4% (active)
Nc1nonc1-n1nnc(C(=O)N/N=C/c2cc(Cl)ccc2O)c1CN1CCCCCC1,inhibition,[19],32.2% (active)
Cc1nn2c(NCc3ccccn3)cc(C(C)C)nc2c1-c1ccccc1,inhibition,[19],28.7% (active)
Oc1c(C(c2ccccc2Cl)N2CCCC2)ccc2cccnc12 (stereo unspecified),inhibition,[19],31.4% (active)
Oc1c(C(c2cccs2)N2CCN(c3ccccc3)CC2)ccc2cccnc12 (stereo unspecified),inhibition,[19],23.1% (active)
Cc1ccccc1-c1cc(C(=O)Nc2nc3c(s2)CCCC3)c2ccccc2n1,inhibition,[19],34.9% (active)
CCn1cc(CN2CCC(C(=O)Nc3cccc(-c4cccc(Cl)c4)c3)CC2)c(C)n1,inhibition,[4],12.8% (inactive)
same,activation (fluorescence interference),[5],5.12% (inactive)
same,inhibition,[8],95.8% (active)
same,inhibition,PEG-3 [9],98.4%
same,inhibition,PEG-3 [10],101%
